Hit rate of the full screen: of about 260,000 compounds, about 1,500 (0.58%) were called active. Roughly 5% stayed inconclusive and do not appear here.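 The calls were made as follows: active = inhibition above a set limit at one or more doses, reproduced on every date tested; inconclusive = results disagree between test dates, or hit never tested in dose response; inactive = the rest.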 Not all results are given here. Measured potencies and affinities stand elsewhere.
molecular target: Virion infectivity factor (Human immunodeficiency virus type 1 group M subtype B (isolate BH10)) + Virion infectivity factor (Human immunodeficiency virus type 1 group M subtype B (isolate BRU/LAI)) + Virion infectivity factor (Human immunodeficiency virus type 1 group M subtype B (isolate PCV12)) + Virion infectivity factor (Human immunodeficiency virus type 1 group M subtype B (isolate HXB2)) + DNA dC->dU-editing enzyme APOBEC-3G (Homo sapiens) (UniProt P69720+P69721+P69722+P69723+Q9HC16); assay: inhibitors of Vif binding to APOBEC3G peptide, primary screen, biochemical, TR-FRET, GST-Vif 1-94, biotin-A3G peptide, dose response retest (AID 1117319); conditions: stronger effect = higher value;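 also: Vif residues 1-94 fused to GST binding biotinylated APOBEC3G peptide 110-148; 0% = full assay without inhibitor and 100% = GST in place of GST-Vif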

inhibition, inactive:
CCOC(=O)c1nn(-c2ccccc2C)c(=O)c(C#N)c1C 12.1%, CCOC(=O)c1nc(C)n(-c2ccc(Cl)cc2Cl)n1 23.2%, O=C(Oc1c(-c2ccccc2)oc2ccccc2c1=O)c1ccccc1 -7.08%, N#Cc1c(-c2ccc(Cl)cc2)c2c([nH]c1=S)CCCC2 -9.58%, COc1ccc(OC)c(-c2c3c([nH]c(=S)c2C#N)CCCC3)c1 -14.3%, Cc1ccc(-c2c(C(=O)Nc3ccccc3C)c(C)[nH]c(=S)c2C#N)o1 17.8%, COc1ccc(-c2c3c([nH]c(=S)c2C#N)CCC3)cc1 -9.25%, N#Cc1c(-c2cccnc2)c2c([nH]c1=S)CCCC2 28.4%, Cc1ccccc1NC(=O)c1c(C)[nH]c(=S)c(C#N)c1-c1ccc(Cl)cc1 -0.84%, CC(=O)OC1CC[C@@]2(C)C(CCC3C2CC(=O)[C@@]2(C)C3CC3CC(C)=CC(=O)C32)C1 (stereo partly drawn) -1.09%, CC(Oc1ccccc1F)C(=O)NNC(=O)CCS(=O)(=O)c1ccccc1Cl (stereo not drawn) 3.79%, CC1CC(C)(C)NC(=S)N1CCC(=O)N1CCc2ccccc2C1 (stereo not drawn) -8.29%, CC1(C)C(=O)NCCN1C(=O)CCC(=O)O -4.36%, Cc1ccc(CNC(=O)C2CC3Cn4c(nc5cc6ccccc6cc54)C3N2C)o1 (stereo not drawn) 5.41%, O=C(CSc1ccc(-c2nc3ccccc3[nH]2)cn1)Nc1ccc(S(=O)(=O)N2CCCC2)cc1 -5.26%, O=C(CSc1nnc(NC(=O)c2cccc(Cl)c2)s1)NCC1CCCO1 (stereo not drawn) 3.82%, CCOc1cc(N2CCOCC2)c(OCC)cc1NC(=O)COc1ccc2ccc(=O)oc2c1 -0.33%, COc1ccccc1C(c1nnnn1Cc1ccco1)N1CCN(c2cccc(C)c2C)CC1 (stereo not drawn) 25.8%, COC(=O)C1CCCCN1C(=O)c1cc(COc2cccc3cccnc23)on1 (stereo not drawn) 4.07%, O=C(c1cc(COc2ccc3ncccc3c2)on1)N1CCC[C@H]1CO 1.67%, COc1cccc(CNC(=O)CCCN2C(=O)C(c3ccccc3)Oc3cccnc32)c1OC (stereo not drawn) -2.88%, CCOC(=O)C1=C(C)N(C2CCCCC2)C(=O)C1 -5.38%, COC(=O)\C(C(C)=O)=C(/C=C/C=C/N(C)C)N(C)C 27.9%, COC(=O)/C(C(C)=O)=C(/C=C/C=C/N(C)C)N(C)C 16.1%, COCCNC(=O)c1cc(-c2ccncc2)nc2ccc(S(=O)(=O)N3CCOCC3)cc12 -13.5%, CC1(C)[C@@H](O)CC[C@]2(C)[C@H]3C(=O)C=C4[C@@H]5C[C@@](C)(C(=O)O)CC[C@]5(C)CC[C@@]4(C)[C@]3(C)CC[C@@H]12 27.5%, Cc1ccc([C@H]2C(C#N)=C(N)Oc3cc(C)oc(=O)c32)o1 1.59%, Cc1ccc(C2C(C#N)=C(N)Oc3cc(C)oc(=O)c32)o1 (stereo not drawn) -6.32%, CCCCCC(=O)NNC1CC(=O)N(c2ccccc2)C1=O (stereo not drawn) -9.34%, C[C@H](N)c1nnc(SCc2ccc(Cl)cc2Cl)o1 1.96%, CCN1C(C)=C(C)S/C1=C1\SC(=S)N(N)C1=O 7%, Cn1cc(/C=N/NC(=O)c2cc3cc(Br)ccc3o2)c2ccccc21 -7.92%, O=C(O)Cn1cc(/C=N/NC(=O)c2cc3cc(Br)ccc3o2)c2ccccc21 0.84%, COc1ccc(Cl)cc1C(=O)NNC(=O)CSc1nnc2ccccn12 -2.97%, O=C(/C=N/O)Nc1cccnc1 28.5%, COC(=O)/C=C/C(=O)Nc1cccnc1 15.1%, CCOc1c(OC(C)=O)ccc(/C=C/c2ccc3cccc(OC)c3n2)c1[N+](=O)[O-] 21.2%, COc1c(OC(C)=O)ccc(/C=C/c2ccc3cccc(OCc4ccccc4)c3n2)c1[N+](=O)[O-] 5.7%, O=C(CSCC(=O)c1ccccc1)Nc1ccccc1Cl -5.7%, COc1ccc(C(=O)Nc2cccc(-c3nnc(-c4ccco4)o3)c2)cc1 -0.63%, S=C(NCCN1CCOCC1)N/N=C/c1ccccc1 0.06%, Oc1ccc(/C=N/NC(=S)NCCN2CCOCC2)c(O)c1 24.1%, CC(=O)NCCOc1ccc(C(=O)O)cc1 -5.42%, CCCCOC(=O)n1c(=O)oc2ccc(S(=O)(=O)N3CCCCC3)cc21 -5.83%, O=[N+]([O-])c1cc(-c2ccccc2)cc([N+](=O)[O-])c1O -4.83%, O=C(O)c1cc([N+](=O)[O-])cc2ccccc12 -6.07%, Cc1cc(Cl)c2oc(C(=O)N3CCN(c4cnccn4)CC3)c(C)c2c1 2.03%, CC(C)(C)NC(NC(=O)Cc1ccccc1)C(Cl)(Cl)Cl (stereo not drawn) 2.28%, O=C(Cc1ccccc1)NC(Nc1cccc2ccccc12)C(Cl)(Cl)Cl (stereo not drawn) -5.91%, CN(CCC1CCOCC1)C(=O)C1CCC(=O)N(CCc2ccc(Cl)cc2)C1 (stereo not drawn) -0.45%, CN1/C(=C\C=Nc2ccc3ccccc3c2)C(C)(C)c2ccccc21 15.9%, CN1/C(=C\C=Nc2ccccc2)C(C)(C)c2ccccc21 13.4%, Cc1nc2ccccc2nc1-c1ccc([N+](=O)[O-])cc1 3.82%, COc1cc2c3c(c1OC)C1(C=CC(=O)C=C1)CC3N(C(=O)c1ccccc1)CC2 (stereo not drawn) 16.3%, COc1cc2c3c(c1OC)C1(C=CC(=O)C=C1)CC3N(C(C)=O)CC2 (stereo not drawn) 25.2%, O=S(=O)(Nc1ccccc1)c1ccc(-c2cnc(C3CC3)o2)cc1 5.89%, CCOc1cccc2cc(C(C)=O)oc12 -1.92%, CCOc1ccccc1N1CCN(Cc2ccco2)CC1 0.19%, COc1cccc(=O)c2c(C)n(CC(=O)c3ccccc3)c(C)c12 19.6%, CCOc1ccccc1N1C(=O)c2ccc(C(=O)O)cc2C1=O -5.01%, CCOc1ccc2c(C)c(C)c(=O)oc2c1OCC -2.36%, CCOc1ccccc1OCC(=O)O 2.95%, COC(=O)c1c(C(=O)OC)c(C)n(Cc2ccco2)c1C 1.05%, COc1cccc(-n2c(C)c3c(OC)cccc(=O)c3c2C)c1 31.7%, CCN(CC(=O)Nc1c(F)cccc1F)C(=O)c1ccc2c(c1)OCCO2 8.86%, CCOc1ccc(CN(C)C(=O)CCc2ccc(S(=O)(=O)N3CCCCCC3)cc2)cc1 -5.71%, CNC(=O)c1c(NC(=O)CS(=O)(=O)c2ccccc2)sc(C)c1C 2.6%, OC1CCCN(C(=S)Nc2ccc(SC(F)F)cc2)C1 (stereo not drawn) 21.9%, Cc1ccc(NC(=O)CSc2nc(=O)n(CCN(C)C)c3c2CCCC3)cc1Cl -8.42%, COC(=O)c1cc2occc2n1CC(=O)N(C)C1CCCCC1 15.2%, CN1CCN(c2cc(N3CCc4ccccc4C3)c(F)cc2[N+](=O)[O-])CC1 -1.87%, COc1ccc(Br)c(C(=O)NNC(=O)c2ccc(NS(=O)(=O)c3cccs3)cc2)c1 2.76%, C(C#CCN1CCOCC1)#CCN1CCOCC1 5.57%, CCc1ccccc1Nc1nc(N)nc(CSc2nnnn2C)n1 0.07%, CSCCC(NC(=O)/C(=C\c1ccc(Cl)cc1)NC(=O)c1ccccc1)C(=O)O (stereo not drawn) 1.24%, CCOc1ccccc1C(c1c(C)n(C)n(-c2ccccc2)c1=O)c1c(C)n(C)n(-c2ccccc2)c1=O -1.18%, COc1cccc(=O)c2c(C)n(-c3cc(C)cc(C)c3)c(C)c12 21.8%, COc1ccc(-n2c(C)c3c(OC)cccc(=O)c3c2C)cc1 32.9%, CCOc1ccccc1-c1cc(-c2ccccc2)nc2c1c(=O)n(C)c(=O)n2C -7.81%, COc1ccc(CNC(=O)Cn2cnc3c(OCc4ccccc4)ncnc32)cc1 -3.17%, Cc1ccc(S(=O)(=O)Nc2ccccc2-c2ccccc2)cc1 -0.15%, Cc1ccc(S(=O)(=O)c2c(C)nn(C(C)(C)C)c2OC(=O)CC(C)C)cc1 -0.23%, CCN1CCN(C(=O)Cn2cnc3sc(C)c(S(=O)(=O)N4CCN(c5ncccn5)CC4)c3c2=O)CC1 6.94%, COCCN=c1scc(-c2cccs2)n1/N=C(\C)c1ccco1 -4.46%, CCN=c1scc(-c2cccs2)n1/N=C/c1cc(OC)ccc1O 11.2%, CN=c1scc(-c2ccccc2F)n1/N=C/c1ccc[nH]1 3.11%, CN=c1scc(C)n1/N=C/c1cc(Br)c(O)c(OC)c1 17.7%, CCOc1ccc(C(=O)NCC(C)C)cc1 1.08%, Cc1ccc(C)c(NC(=O)N2CCc3ccccc3C2)c1 -0.5%, Cc1cc(C)n(CC2CC(=O)N(c3ccc(Cl)cc3)C2=O)n1 (stereo not drawn) -0.66%, CC(=O)N1CCN(C(=O)c2ccc(Oc3ccccc3)cc2)CC1 -9.55%, Cc1ccc(N2C(=O)CN(Cc3sccc3C)C2=S)cc1C 8.31%, CC1C/C=C/C=C/C=C/C=C/C(O[C@@H]2O[C@H](C)[C@@H](O)[C@H](N)[C@@H]2O)CC2OC(O)(CC(O)CC3OC3/C=C/C(=O)O1)CC(O)C2C(=O)O (stereo partly drawn) -4.31%
